Screening data (PubChem)
Tau FP inhib: qHTS for Inhibitors of Tau Fibril Formation, Fluorescence Polarization | AID 1468, 2008 | Potency, µM (doses to about 57.7 µM), for inactives: top-dose activity, negative = inhibition, hits mostly inhibitors | K18 P301L tau heparin fibrillization, Alexa594 FP, 6 h | hit rate 0.39% among 280,000; also: potency is read from the fitted curve at half-maximal effect; nearly all actives have a fitted effect of over 55% in size
Target sequence (P10636 561-689 P618L limits assumed): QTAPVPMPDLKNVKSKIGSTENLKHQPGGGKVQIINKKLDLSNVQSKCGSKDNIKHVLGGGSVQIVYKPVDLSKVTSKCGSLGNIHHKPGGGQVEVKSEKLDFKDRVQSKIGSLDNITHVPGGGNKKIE
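Compound effects on tau fibrillization are measured by Alexa 594 fluorescence polarization (ex 555, em 632 nm). K18 P301L tau is used at 15 uM with 0.24 uM labeled tracer, and 20 uM heparin induces aggregation over 6 hr at 37 C.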
FBPA coupling cs: qHTS Assay for Inhibitors of Fructose-1,6-bisphosphate Aldolase from Giardia Lamblia: Coupling assay counterscreen; coupling enzyme system counterscreen, AmpLite Red fluorescence; activity change, negative = inhibition, % at 58.2 µM, hits read low; hit rate 0.67% among 290,000; AID 2472, 2010; in the data active = activity change below about -30%
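Counterscreen of the coupled detection system alone, without aldolase: glyceraldehyde-3-phosphate coupling enzymes plus AmpLite Red readout. Compounds at 57.5 uM final, 10 min RT preincubation, 20 min RT reaction, fluorescence 525/598 nm.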
Tau fluor counter: Counterscreen qHTS for Inhibitors of Tau Fibril Formation, Fluorescence Polarization | hit rate 0.93% among 280,000 | tau K18 P301L Alexa594 fluorescence, heparin fibrillization | Potency, µM (highest dose often 57.7 µM), for the others: top-dose activity change, negative = decrease; also: potency is read from the fitted curve at half-maximal effect; nearly all actives have a fitted effect of over 55% in size
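Human tau K18 P301L (15 uM unlabeled, 0.24 uM Alexa 594-labeled) in 100 mM sodium acetate pH 7 with 20 uM heparin, 6 hr at 37 C. ThT 30 uM added, 1 hr ambient; Alexa 594 FP and total fluorescence read at 555/632 nm.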
Sfp inh: qHTS Assay for Inhibitors of Bacillus subtilis Sfp phosphopantetheinyl transferase (PPTase). Potency, µM, for inactives: largest response in the series, negative = inhibition, hits mostly inhibitors. Biochemical Sfp PPTase activity, qHTS. 4'-phosphopantetheinyl transferase ffp (Bacillus subtilis), Q9F4F7. hit rate 3.5% among 310,000;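 also: the enzyme is Sfp with the accession as filed and its product quenches rhodamine fluorescence; potency is read from the fitted curve at half-maximal effect; 0% = enzyme reaction without inhibitor and -100% = no enzyme wells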
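Fluorescence-quenching assay: 15 nM Sfp-PPTase preincubated 15 min at room temperature with compound, then 5 uM rhodamine-CoA and 12.5 uM BHQ-2-labelled YbbR peptide added. Fluorescence (ex 525/em 598 nm) read at start and after 30 min; difference gives rate.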
Tau ThT inhib: qHTS for Inhibitors of Tau Fibril Formation, Thioflavin T Binding; hit rate 2.1% among 270,000; Microtubule-associated protein tau (Homo sapiens), P10636; Potency, µM (titrated, usually from 57.4 µM), for the others: at the highest dose activity, negative = inhibition, most hits filed as inhibitors; AID 1460, 2008; recombinant tau K18 P301L, heparin-induced fibrillization, ThT fluorescence; also: potency is read from the fitted curve at half-maximal effect; nearly all actives have a fitted effect of over 55% in size
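Using a mix of unlabeled (15 uM) and Alexa 594-labeled (0.24 uM) tau K18 P301L, heparin-triggered fibrillization over 6 hr at 37 C was scored by ThT fluorescence.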
Starred values were filed as active, the others as inactive; u = inconclusive; x = no result given; ! = not active in a repeat; [ ] = another dose, or the depositor's remark. An excerpt weighted towards active compounds, which were near 5.2% of everything screened. Unless noted, calls follow the shape of the dose curve; as a rule, active = well fitted curve in the direction sought with a large enough effect; inconclusive = small, poorly fitted or top-dose-only effect, or another doubt; inactive = no such curve, though single readings can be large; an effect the other way counts as inactive or inconclusive. Unless noted, % is scaled to controls: 0 for no effect and ±100 for the full control effect.

SMILES	Tau FP inhib	FBPA coupling cs	Tau fluor counter	Sfp inh	Tau ThT inhib
C/C(CC(=O)Nc1cc(Cl)ccc1Cl)=N\NC(N)=S	3%	0	2%	35µM*	2%
O=C(NNC(=S)Nc1ccccc1)NNC(=S)Nc1ccccc1	2%	2	6%	7%	5%
CCN1/C(=C/c2ccc3cc(C)ccc3[n+]2CC)Sc2cc(C)c(C)cc21	u	1	u	25µM*	7.1µM*
Cc1ccccc1-n1c(-c2ccc(=O)[nH]n2)n[nH]c1=S	4%	1	-1%	71µM*	-5%
COc1cc(-c2nc(SCC(=O)Nc3ccc4c(c3)OCO4)c(-c3ccccc3)[nH]2)cc(OC)c1OC	2%	x	5.6µM*[quencher]	x	u
COc1cccc(CNC(=O)c2cc3c(s2)-c2c(C)cccc2OC3)c1	-15%	x	u	x	u
Cc1ccc(C(=O)Nc2ccccc2C(=O)OCc2cc(=O)n3nc(C4CC4)sc3n2)cc1	1%	x	9%	x	8%
COc1ccccc1CNC(=O)c1ccc(-c2nc(CS(=O)c3ccc(C)cc3)c(C)o2)cc1 (stereo not drawn)	1%	x	-6%	x	-18%
COc1cccc(CNC(=O)c2ccc3c(c2)c(C)c(C)n3Cc2ccccc2)c1OC	4%	x	-16%	x	-12%
CCOC(=O)C1=C(C)NC2=C(C(=O)c3ccccc32)C1c1cccc2ccccc12 (stereo not drawn)	13%	-3	14µM*[quencher]	8%	u
Cc1cc(C(=O)N/N=C/c2cccc([N+](=O)[O-])c2O)n[nH]1	-4%	-1	-21%	12%	14µM*
Cc1ccc(C(=O)N/C(=C/c2ccco2)C(=O)N2CCC(C)CC2)cc1	x	-2	x	56µM*	x
Cc1ccc2c3c(cccc13)-c1ccccc1C2=O	-2%	-5	-27%	u	u
Nc1[nH]n(-c2ccccc2)c(=O)c1N=Nc1ccc2c(c1)OCCO2	-12%	-5	11µM*[quencher]	-1%	6.3µM*
O=c1cc(-c2ccc([N+](=O)[O-])cc2)nc2cc(-c3ccc(Cl)cc3)[nH]n12	-1%	1	u	-9%	2.2µM*
CCOc1ccc(Nc2oc(/C=C/c3cc(OC)c(OC)c(OC)c3)nc2C#N)cc1	10%	x	u	x	u
COc1ccc(-c2nsc(SCC(=O)Nc3cc(C)on3)n2)cc1	-8%	0	-4%	16µM*	-8%
O=C(NCCc1nc2ccccc2[nH]1)c1cc([N+](=O)[O-])cc([N+](=O)[O-])c1	3%	3	-15%	u	u
CCN(CCCNC(=O)c1cc2cc3cc(C)ccc3nc2s1)c1cccc(C)c1	10%	x	7.9µM*[quencher]	x	u
COc1cccc(O)c1CN1CCCC(C(=O)c2cccc(C(F)(F)F)c2)C1 (stereo not drawn)	9%	-1	-24%	71µM*	-13%
COc1cccc(C(=O)NCC(c2ccc(N(C)C)cc2)N2CCOCC2)c1OC (stereo not drawn)	-5%	x	-28%	x	u
CC(=O)C1C(=O)c2c(cccc2[N+](=O)[O-])C1=Nc1cccc(Cl)c1 (stereo not drawn)	3%	-2	u	56µM*	u
CCOc1ccc(CCNC(=O)CCCc2nnc3n(C)c(=O)c4sccc4n23)cc1OCC	-5%	x	-15%	x	-7%
COc1ccc(F)cc1S(=O)(=O)NCC(c1ccco1)S(=O)(=O)c1ccc(F)cc1 (stereo not drawn)	-4%	x	-5%	x	1%
Cc1ccccc1-c1cncnc1NCc1ccccc1	x	8	x	-17%	x
SMILES	Tau FP inhib	FBPA coupling cs	Tau fluor counter	Sfp inh	Tau ThT inhib
CN(/N=C/c1cc([N+](=O)[O-])ccc1O)c1ccccc1	1%	1	-20%	-4%	u
COc1cc(OC)c(N(C)C(=O)Cn2ncc3c(=O)oc4ccccc4c32)cc1Cl	-12%	x	-11%	x	0%
Cc1nc2ccccc2c(=O)n1-c1ccc(NC(=O)c2ccccc2[N+](=O)[O-])cc1	-9%	x	-7%	x	-3%
CC1CCc2sc(-c3n[nH]c(=S)o3)cc2C1 (stereo not drawn)	7%	19	-8%	-24%	-17%
COc1cccc(C(=O)COc2cccc(NC(=O)c3cccc([N+](=O)[O-])c3)c2)c1	7%	0	14µM*[quencher]	14%	u
CSc1nncc(/C(C)=N/O)n1	3%	4	20%	17%	7%
Cc1ccc(/C=C/C(=O)Nc2cc(S(N)(=O)=O)ccc2O)cc1	-2%	0	-17%	28µM*	u
CCc1nnc(NC(=O)C2CC(=O)N(c3ccc(C)cc3)C2)s1 (stereo not drawn)	5%	1	-7%	50µM*	-15%
Clc1ccc(CSc2ccc(-c3ccco3)nn2)cc1	-9%	1	-11%	56µM*	-18%
COCCNCCOc1ccccc1-c1ccccc1	-4%	-5	-3%	50µM*	-2%
CCOC(=O)c1cnc(-n2nc(C)cc2C)[nH]c1=O	-2%	1	-4%	50µM*	-8%
CCOC(=O)c1c(NC(=O)COc2cccc(C)c2C)sc2c1CCC(CC)C2 (stereo not drawn)	-11%	x	-15%	x	-9%
Cc1ccc(S(=O)(=O)c2ccc(C)cc2)cc1	-11%	-6	-7%	-4%	-2%
CCOC(=O)OCC1OC(c2cc(C)cc(C)c2)C=CC1OC(=O)OCC (stereo not drawn)	-4%[11.6 µM]	1	-23%[11.6 µM]	10%	-17%[11.5 µM]
O=C(O)Cn1c2ccccc2c2n[nH]c(=S)nc21	x	1	x	45µM*	x
COc1ccccc1NC(=O)c1sc(-c2ccc(Cl)cc2)cc1N	-13%	x	u	x	u
O=C(Nc1ccc(Cl)c(Cl)c1)C1CC1	x	x	x	8%	x
Cc1nn2c3c(cnc2c1-c1ccccc1)C(=O)CC(c1ccccc1)C3 (stereo not drawn)	2%	2	-10%	6%	-10%
Cc1ccc(N=Cc2sc(O)c3ccccc23)c(C)c1	u	-1	-28%	22µM*	u
COCCNC(=S)N/N=C/c1ccccc1C(=O)O	7%	3	-4%	63µM*	-3%
CC(=O)Nc1ccc(NC(=S)NC(=O)c2cc3ccccc3o2)cc1	u	2	-8%	1%	u
Cc1nc2ccccc2n1CCc1nc2c3ccccc3nc(=S)n2[nH]1	-1%	-13	-14%	50µM*	-18%
Cc1ccc2nc(Nc3ccc(Br)cc3)nc(-c3ccccc3)c2c1	u	x	-26%	x	-13%
COc1ccc(C2CC(c3cccs3)=NN2S(C)(=O)=O)cc1 (stereo not drawn)	-1%	0	-7%	21%	-5%
Cc1ccc(-n2ncc3c(NCCC4=CCCCC4)ncnc32)cc1	-16%	x	-21%	x	-7%
Nc1nonc1-c1nc2ccccc2n1CC(=O)Nc1ccccc1C(=O)O	-7%	x	-7%	x	-3%
O=C1CC(c2ccco2)=Nc2ccccc2N1	0%	-3	-2%	50µM*	-6%
C/C(CC(=O)Nc1ccc(Cl)cc1Cl)=N\NC(N)=S	5%	2	-16%	10%	-10%
